Rows were chosen to be rich in hits. Some 7.3% of all compounds tested hit in one or more screens of this group.
Vaccinia Venus: inhibitors of vaccinia virus (Venus reporter). Vaccinia virus Venus reporter expression, fluorescence. Potency, µM (series often up to 36.5 µM), usual class: inhibitors. actives 0.46% (n = 330,000). AID 720580; calls by dose curve; tested in A549 cells; further: nearly all actives have a fitted effect of over 30% in size
FMDV antiviral: blocks foot and mouth disease virus; FMDV antiviral cell-based qHTS; Potency, µM (titrated, usually from 57.9 µM), usual class: inhibitors; actives 1.2% (n = 410,000); AID 1159524; calls by dose curve; tested in HEK293T cells; further: read-out not given here; nearly all actives have a fitted effect of over 45% in size
HCV inhibitor: inhibitors of hepatitis C virus infection | Huh7.5.1 HCVcc-Cre infection, luciferase reporter, 44 h | Potency, µM (doses to about 41.8 µM), usual class: inhibitors | actives 3.4% (n = 340,000); active means well fitted inhibition curve with a large enough effect; inconclusive means small, poorly fitted or top-dose-only effect, or another doubt; inactive means no such curve, though single readings can be large or run the other way
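Luciferase read-out (15 sec integration) after a 15 min room-temperature substrate step quantifies HCVcc-Cre infection. Cells, 1,000 per well, had compound added 4 h post-plating, then virus at ~0.5 moi, and were cultured 44 h.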
HCMV inh: human cytomegalovirus inhibition. HFF cells, HCMV-luciferase reporter, 72 h; stronger effect = lower value. activity change, negative = inhibition, % at 57.5 µM. actives 4.5% (n = 410,000). AID 1259415; in the data active means activity change below about -60%; inconclusive means no clear call, values can overlap the other calls; inactive means above about -39%
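HFF cells seeded 16 h at 37C, treated with compounds, infected with luciferase-reporter HCMV at MOI 1 PFU/cell; luciferase read at 72 h post infection, normalized to buffer-only and Salinomycin controls.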
Vaccinia mCherry: vaccinia inhibition (mCherry reporter). Vaccinia virus mCherry reporter infection, fluorescence. Potency, µM (top dose mostly 36.5 µM), usual class: inhibitors. actives 0.63% (n = 310,000). AID 720579; calls by dose curve; tested in A549 cells; further: nearly all actives have a fitted effect of over 35% in size
Each line names hits and unclear results; the compound was inactive in the other large screens; ! = not confirmed by another sample.

CN(C)S(=O)(=O)c1cccc(N=C2NN=C(c3ccccc3)CS2)c1	Vaccinia Venus inconclusive, FMDV antiviral inconclusive, HCV inhibitor 35.5µM, HCMV inh inconclusive, Vaccinia mCherry inconclusive
CCOc1cccc2cc(-c3nc4sc5c(c4c(=O)[nH]3)CCC(C)C5)c(=O)oc12 (stereo not drawn)	none (no result: HCV inhibitor)
COc1ccc(-n2c(=O)c(-c3ccccc3)nc3cnc(N4CCOCC4)nc32)cc1	none (no result: Vaccinia Venus, HCV inhibitor, HCMV inh, Vaccinia mCherry)
Cc1ccc(S(=O)(=O)N2CC3C(=O)C[C@@H](c4ccccc4)N(S(=O)(=O)c4ccccc4Cl)C3CC2c2ccccc2)cc1 (stereo partly drawn)	none (no result: HCV inhibitor)
NC(=O)CSc1ncnc2c1nnn2Cc1ccc(F)cc1	FMDV antiviral 35.5µM
CCN(CC)c1ccc(NC(=O)CN(C)S(=O)(=O)c2cccc3nsnc23)c(C)c1	HCMV inh -67 (no result: HCV inhibitor)
O=C(NCCc1ccccc1)c1ccc2nc(-c3ccco3)c(-c3ccco3)nc2c1	HCV inhibitor 11µM (no result: Vaccinia Venus, HCMV inh, Vaccinia mCherry)
Cn1c(SCC(=O)N2CC(=O)Nc3ccccc32)nc2ccccc2c1=O	none (no result: Vaccinia Venus, Vaccinia mCherry)
COc1ccc(OC)c(CCNC(=O)c2cc3cccc4c3n2CC(C)S4)c1 (stereo not drawn)	none (no result: HCV inhibitor)
O=C(O)c1ccc(Cl)c(N2C(=O)Nc3ccccc3N2O)c1	HCMV inh -61
COc1cc(NC(=O)COc2cccc3c2OC(C)(C)C3)cc(OC)c1OC	FMDV antiviral 22µM, HCV inhibitor inconclusive (no result: Vaccinia Venus, Vaccinia mCherry)
COC(=O)c1ccc(NC(=O)Nc2cccc(F)c2)cc1	HCV inhibitor 10µM
O=C(NC1CCN(C(=O)NC2CCCCC2)CC1)c1ccco1	HCMV inh -107
COc1cccc(C(=O)NCC2CCCN2S(=O)(=O)c2ccccc2)c1 (stereo not drawn)	none
C=CCn1c(C(C)n2c(-c3cnccn3)nc3ccccc32)nc2ccccc21 (stereo not drawn)	none (no result: HCV inhibitor)
O=c1c2c3nc4ccccc4nc3n(-c3ccc4c(c3)OCCO4)c2ncn1C1CCCC1	FMDV antiviral inconclusive, HCMV inh -77.4
Cc1ccc(CN(C)C(=O)COC(=O)CSc2cc(C)c3ccccc3n2)cc1	none (no result: Vaccinia Venus, Vaccinia mCherry)
COc1ccc(/C=N/NC(=O)c2cccc([N+](=O)[O-])c2)cc1OS(=O)(=O)c1ccc(C)cc1	none (no result: Vaccinia Venus, Vaccinia mCherry)
N=c1c2c(ncn1CCCO)Oc1ccc3ccccc3c1C2c1ccccc1 (stereo not drawn)	HCV inhibitor inconclusive
O=C(c1ccccc1)c1ccc(NCCCn2ccnc2)c([N+](=O)[O-])c1	HCV inhibitor 35.5µM, HCMV inh inconclusive
Cc1cc(-n2c(SCC(=O)NCCC3=CCCCC3)nc3n[nH]c(C)c3c2=N)ccc1Cl	HCV inhibitor inconclusive (no result: Vaccinia Venus, Vaccinia mCherry)
CN(C)c1ccc(C(=O)N2CCCC(CCC(=O)N3CCN(c4ccccn4)CC3)C2)cc1 (stereo not drawn)	FMDV antiviral inconclusive, HCV inhibitor inconclusive
Cc1ccc(-c2nc3ccc([N+](=O)[O-])cc3[nH]2)cc1	Vaccinia Venus inconclusive, HCV inhibitor inconclusive
O=C(/C=C/c1ccccc1)c1ccc(NC2=NCCCS2)cc1	none
CCCCN(CC)C(=O)CCn1c(=O)c2cccn2c2cccnc21	HCMV inh inconclusive (no result: HCV inhibitor)
CCOc1ccc(CCNC(=O)COC(=O)/C=C/c2ccc(OCC#N)c(OC)c2)cc1OCC	none
Cc1ccc(S(=O)(=O)/N=C2\C(=O)c3ccccc3C([O-])=C2n2cc[n+](CCC(C)C)c2)cc1	Vaccinia Venus inconclusive, HCV inhibitor 17.8µM, Vaccinia mCherry inconclusive (no result: FMDV antiviral, HCMV inh)
COc1cc2c(cc1NC(=O)CC1SC(N3CCCC3)=NC1=O)oc1ccccc12 (stereo not drawn)	Vaccinia Venus inconclusive, FMDV antiviral inconclusive, HCV inhibitor 11µM, Vaccinia mCherry inconclusive
C=C(C)CNC(=S)NN=C1c2ccccc2-c2ccccc21	HCV inhibitor 11.2µM (no result: HCMV inh)
O=C(c1ccccc1Cl)N1CCN(S(=O)(=O)c2cccs2)CC1	none (no result: HCV inhibitor)
CS(=O)(=O)c1ncc(Cl)c(C(=O)Nc2ccc3ccccc3c2)n1	Vaccinia Venus inconclusive, FMDV antiviral 13µM, HCV inhibitor 11µM, HCMV inh -98, Vaccinia mCherry 10µM
Cc1ccc(SCC(=O)OCC(=O)N(C)C2CCS(=O)(=O)C2)cc1C (stereo not drawn)	none (no result: Vaccinia Venus, Vaccinia mCherry)
Cc1ccc(C)c(S(=O)(=O)N2CCCCC2CCNC(=O)C(=O)NCc2ccccc2)c1 (stereo not drawn)	Vaccinia Venus inconclusive, HCV inhibitor 22.4µM, Vaccinia mCherry inconclusive
Nc1c(Cl)cc(C2=NCCn3nc4cc([N+](=O)[O-])ccc4c32)cc1Cl	FMDV antiviral inconclusive, HCV inhibitor inconclusive
COc1ccc(-n2c(C)cc(/C=C3/SC(=S)N(C)C3=O)c2C)cc1	HCMV inh inconclusive
Cc1ccc(C)c(Cn2c3ccccc3c3cnn(CC(=O)N4CCCCC4)c(=O)c32)c1	none (no result: HCV inhibitor)
Cc1ccc(S(=O)(=O)N2CCN(C(=O)CCN3C(=O)c4ccccc4C3=O)CC2)cc1C	HCMV inh -62.5
COc1cc2c(cc1NC(=O)CCCCCN1C(=O)CCC1=O)oc1ccccc12	HCV inhibitor 3.5µM (no result: Vaccinia Venus, Vaccinia mCherry)
CCOC(=O)c1c(-c2ccccc2)csc1NC(=O)CSc1nnnn1C	FMDV antiviral inconclusive, HCV inhibitor 7.1µM (no result: Vaccinia Venus, Vaccinia mCherry)
CC(=O)C1C(N2CC2)CC2C3CCC4=CC(=O)CCC4(C)C3CCC21C (stereo not drawn)	Vaccinia Venus inconclusive, HCV inhibitor 0.56µM, HCMV inh -63
O=C(Nc1ccccc1Sc1ccccc1)c1cnn2c1NC(=C1CC1)C=C2C(F)(F)F	none (no result: FMDV antiviral, HCV inhibitor, HCMV inh)
COC(=O)c1cccc(NC(=S)NCc2ccc(Cl)cc2)c1	none
COc1ccc(-c2cc(N)n(S(=O)(=O)c3ccc(F)cc3)n2)cc1OC	Vaccinia Venus inconclusive, FMDV antiviral inconclusive, HCV inhibitor 10µM, Vaccinia mCherry 7.1µM
Cc1ccc(Cl)cc1NC(=S)NCCCSC1CCCCC1	FMDV antiviral inconclusive, HCV inhibitor 10µM
CC1CCc2c(sc3ncnc(NCc4cccnc4)c23)C1 (stereo not drawn)	HCV inhibitor 25µM, HCMV inh inconclusive (no result: Vaccinia Venus, Vaccinia mCherry)
CCC(=O)NC(Nc1sc2c(c1C(=O)OC)CCN(C)C2)(C(F)(F)F)C(F)(F)F	HCMV inh -101 (no result: Vaccinia Venus, Vaccinia mCherry)
CC(=O)N1CCC2(CC1)CCN(c1ccc(-c3ccccc3)cc1)CC2	none (no result: Vaccinia Venus, HCV inhibitor, HCMV inh, Vaccinia mCherry)
CN1C(=O)N(CC(=O)c2ccc3c(c2)OCO3)C(=O)C12CCCCC2	none (no result: HCV inhibitor)
Cc1ccc(C)c(N2CCN(CCCNC(=O)Cn3cccc3C(=O)c3ccccc3C)CC2)c1	Vaccinia Venus inconclusive, FMDV antiviral inconclusive, HCV inhibitor 11.2µM, HCMV inh -94.1, Vaccinia mCherry inconclusive
COCC1CCCN(Cc2ccc3c(c2)CN(C(=O)c2ccc(-c4ccc(C)o4)cc2)CCO3)C1 (stereo not drawn)	none (no result: HCV inhibitor, HCMV inh)
